A selection: hits, their analogues and other compounds. The true share with any hit is near 2.4%.
POLB inh: qHTS Assay for Inhibitors of DNA Polymerase Beta. Potency, µM (highest dose often 114 µM), for the others: at the highest dose activity change, negative = inhibition, most hits filed as inhibitors. AID 485314, 2010. P06746. Pol beta primer extension/strand displacement, fluorescence kinetic. actives 1.3% (n = 340,000); note: % is set by controls: 0 for no effect and ±100 for the full control effect
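Enzyme-only controls used 10 nM Pol beta; buffer lacking enzyme served as negative control. Compound preincubated 15 min, then 50 nM substrate added; 0 and 10 min reads at room temperature.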
FEN1 inhibitor: qHTS Assay for the Inhibitors of Human Flap endonuclease 1 (FEN1) | Recombinant FEN1 flap cleavage, fluorescence, 15 min | P39748 | actives 0.35% (n = 390,000) | AID 588795, 2011 | Potency, µM (doses to about 114 µM), inactives show at the top dose activity change, negative = inhibition, hits mostly inhibitors; note: % is set by controls: 0 for no effect and ±100 for the full control effect; nearly all actives have a fitted effect of over 65% in size
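Potency values derive from four-parameter Hill fits of normalized qHTS data. The reaction used 10 nM FEN1 preincubated 15 min at room temperature with compound, then 50 nM DNA substrate, read at 0 and 15 min.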
POLH inh: qHTS for Inhibitors of Polymerase Eta. recombinant Pol eta, fluorescent DNA replication assay. Potency, µM (titrated, usually from 114 µM), inactives show at the highest dose activity change, negative = inhibition, most hits filed as inhibitors. actives 1.2% (n = 390,000); note: % is set by controls: 0 for no effect and ±100 for the full control effect
Target sequence (Q9Y253 whole entry, looked up): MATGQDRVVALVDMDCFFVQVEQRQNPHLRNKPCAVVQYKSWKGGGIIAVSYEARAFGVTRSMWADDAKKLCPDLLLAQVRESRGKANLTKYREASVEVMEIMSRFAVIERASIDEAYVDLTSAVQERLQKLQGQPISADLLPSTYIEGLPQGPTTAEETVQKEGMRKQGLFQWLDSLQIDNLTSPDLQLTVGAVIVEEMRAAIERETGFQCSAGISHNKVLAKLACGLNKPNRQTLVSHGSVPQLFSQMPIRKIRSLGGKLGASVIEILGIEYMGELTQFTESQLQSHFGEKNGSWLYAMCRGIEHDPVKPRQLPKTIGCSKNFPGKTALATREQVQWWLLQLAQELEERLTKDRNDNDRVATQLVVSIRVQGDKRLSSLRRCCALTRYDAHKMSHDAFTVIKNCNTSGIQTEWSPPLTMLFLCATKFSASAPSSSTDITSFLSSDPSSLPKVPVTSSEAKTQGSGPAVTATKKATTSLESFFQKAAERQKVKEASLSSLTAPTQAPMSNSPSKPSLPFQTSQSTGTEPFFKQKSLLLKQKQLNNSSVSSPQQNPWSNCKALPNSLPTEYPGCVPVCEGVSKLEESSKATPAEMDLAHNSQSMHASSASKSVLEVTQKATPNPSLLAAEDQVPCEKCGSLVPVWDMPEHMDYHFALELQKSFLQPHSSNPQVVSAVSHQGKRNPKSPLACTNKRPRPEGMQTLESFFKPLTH
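Fluorescent replication assay: 50 nM final substrate added after a 15 min room-temperature compound preincubation with 10 nM enzyme. Signal taken at 0 min and again at 10 min.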
WRN helicase inh: qHTS for Inhibitors of WRN Helicase. Potency, µM (highest dose often 114 µM), for the others: at the top dose activity change, negative = inhibition, actives largely listed as inhibitors. WRN helicase unwinding, fluorescent forked duplex, kinetic. actives 0.46% (n = 360,000). Bifunctional 3'-5' exonuclease/ATP-dependent helicase WRN (Homo sapiens), Q14191; note: % is set by controls: 0 for no effect and ±100 for the full control effect; nearly all actives have a fitted effect of over 55% in size
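Kinetic red-fluorescence monitoring (525/598 nm) tracks WRN helicase activity after 100 nM fluorophore-quencher forked duplex and 2 mM ATP are added to 20 nM enzyme pretreated 15 min at room temperature with compound.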
POLI inh: qHTS for Inhibitors of Polymerase Iota. actives 1% (n = 390,000). Pol iota fluorescent replication assay, 10 min. DNA polymerase iota (Homo sapiens), Q9UNA4. Potency, µM (titrated, usually from 115 µM), for the others: at the top dose activity, negative = inhibition, most hits filed as inhibitors
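Fluorescent replication assay read twice, at 0 min and 10 min after adding 50 nM (final) substrate. Enzyme (10 nM) and compounds were first incubated 15 min at room temperature; enzyme-free buffer wells were negative controls.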
POLK inh: qHTS for Inhibitors of Polymerase Kappa. DNA polymerase kappa (Homo sapiens), Q9UBT6. purified Pol kappa, fluorescent DNA synthesis assay, 10 min. Potency, µM (series often up to 107 µM), inactives show at the top dose activity, negative = inhibition, hits mostly inhibitors. actives 0.53% (n = 400,000); note: % is set by controls: 0 for no effect and ±100 for the full control effect
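Pol kappa 10 nM + cpd, 15 min RT; start w/ substrate 50 nM final; fluorescence kinetic read, 0 and 10 min. Neg ctrl: buffer, no enzyme.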
Numbers without * were called inactive; ? = inconclusive; . = no result given; [ ] = dose if it differs, or a comment. Calls come from the whole dose curve; as a rule, active = well fitted curve in the direction sought with a large enough effect; inconclusive = small, poorly fitted or top-dose-only effect, or another doubt; inactive = no such curve, though single readings can be large; an effect the other way counts as inactive or inconclusive. Potency is the fitted concentration of half-maximal effect.

SMILES	POLB inh	FEN1 inhibitor	POLH inh	WRN helicase inh	POLI inh	POLK inh
O=C(O)COc1ccccc1C(Nc1cccnc1)c1cc(Cl)c2cccnc2c1O (configuration not stated)	-29.3%	?	79.4µM*	?	?	?
N#C/C(=C(/O)COC(=O)c1ccc(Cl)c(S(=O)(=O)N2CCOCC2)c1)c1nc2ccccc2[nH]1	4.1%	-0.9%	-12.9%	7.8%	67.1%	3.6%
C=CCCCCCCCCCCCc1ccco1	.	.	.	.	.	-10.6%[60.1 µM]
CCN(CC)CCn1c2ccccc2c2cnc(N=CN(C)C)c(C#N)c21	20µM*	35.5µM*	?	-7.7%	?	-33.0%
CCOc1ccc2[nH]c3c(NCCC(C)C)ncnc3c2c1	?	?	-7.8%	-15.0%[57.1 µM]	5.3%	-11.8%
COc1cccc(/C=N/Nc2nnc(C)n2N)c1OCc1ccccc1Cl	-2.2%[57.1 µM]	-23.5%	-7.0%	-18.2%	20µM*	-6.1%
CC(=O)c1cc(O)c2ccccc2c1O	?	?	89.1µM*	-11.9%[11.6 µM]	3.6%	3.3%
CC1CC=CC2C1C(=O)N(Cc1ccccc1)C2c1ccc(/C=C/c2ccccc2)cc1F (configuration not stated)	.	7.0%	.	.	-4.9%	-7.8%
O=C(CCN1C(=O)/C(=C\c2ccccc2)SC1=S)Nc1ccc(C(=O)O)cc1	?	-15.4%	-23.9%	?	26.3%	?
O=C(CCn1cnc2ccccc2c1=O)NCc1ccccc1	20µM*	13.7%	?	.	-4.6%	-6.4%[60.1 µM]
COc1ccc2c(CC(=O)OCC(=O)Nc3ccc(C)cc3)coc2c1	.	-0.3%	20µM*	-5.5%[11.6 µM]	?	?
CC1=CC(C)(C)NC(=S)N1c1cccc2cc(S(=O)(=O)O)ccc12	50.1µM*	?	12.6µM*	-22.3%	?	-18.2%
C=CCOC(=O)C1=C[C@H](c2ccc(C(F)(F)F)cc2)C[C@H](OCCCCO)O1	.	-19.8%	-3.2%	-2.5%	-15.0%	-11.8%
Cc1ccc2c(c1)c1nnc(SCC(=O)Nc3cccc(Cl)c3C)nc1n2CC(=O)O	22.4µM*	-12.9%	79.4µM*	?	-1.1%	-16.5%
COc1cccc(Nc2ncc3nc(CCc4ccccc4)c(=O)n(Cc4cccs4)c3n2)c1	.	.	.	.	.	-3.6%[60.1 µM]
O=C1c2cccc3c(O)ccc(c23)C(=O)N1Cc1ccco1	?	?	31.6µM*	?	20µM*	?
CNCC(=O)NC(CCCN=C(N)N)C(=O)NC(C(=O)NC(Cc1ccc(O)cc1)C(=O)NC(C(=O)NC(Cc1cnc[nH]1)C(=O)N1CCCC1C(=O)NC(C)C(=O)O)C(C)C)C(C)C (configuration not stated)	.	.	.	.	.	3.3%[19.4 µM]
CN(C)c1ccc(C=c2c3ccccc3n3c2c2ccccc2[n+]3C)cc1	.	31.6µM*	?	10µM*	?	-18.9%
Cc1cc2c(c(=O)o1)C1(C(=O)N(CC(=O)O)c3ccccc31)C(C#N)=C(N)O2 (configuration not stated)	?	-11.7%	20µM*	-30.4%	?	?
CCCc1nnc(NC(=O)Cc2coc3ccc(C)cc23)s1	-2.5%	19.3%	-3.4%	.	1.8%	-13.8%
COc1cc(OC)cc(C(=O)N(Cc2ccco2)Cc2cccs2)c1	.	-19.2%	.	.	9.2%	-4.0%
Cc1ccc2nc(Cn3cc(C(F)(F)F)ccc3=O)cc(=O)n2c1	0.0%	-1.5%	-10.6%	1.8%[57.1 µM]	62.7%	-17.1%
COc1ccc(N2CCN(C3C(=O)c4ccccc4N3C(C)=O)CC2)cc1 (configuration not stated)	5.7%	-6.3%	-12.9%	.	25.6%	-3.7%
O=C(NCCc1ccc(F)cc1)c1ccc(Cl)c(S(=O)(=O)N2CCOCC2)c1	.	9.0%	44.7µM*	3.3%[11.6 µM]	?	-29.4%
Cc1ccc(NC(=O)Cn2c(-c3cncs3)nc3ccccc32)c(Br)c1	7.0%	-8.4%	-22.3%	.	?	-6.2%
SMILES	POLB inh	FEN1 inhibitor	POLH inh	WRN helicase inh	POLI inh	POLK inh
CC(C)=CCC/C(C)=C/CC/C(C)=C/CCC1(C)CCc2cc(O)ccc2O1 (configuration not stated)	.	-9.8%	.	.	-3.6%	-5.4%
Cc1ccccc1N=C1Nc2ccc(Cl)cc2N[C@]12C[C@H]1CCCC(=O)N3CC[C@@H](C2)[C@@H]13	.	?	.	.	13.0%	6.4%
COc1ccc(S(=O)(=O)N2CCN(Cc3nc4ccc(C)cc4o3)CC2)cc1Cl	-4.2%	-0.6%	-14.5%	.	-10.5%	-10.6%[60.1 µM]
CN(C)c1c(Br)cc(C=O)cc1Br	.	-4.2%	.	.	8.8%	2.9%
O=C(O)c1c(C(=O)O)c(-c2ccc(F)cc2)n2c1CCC2	10.1%	-11.2%	-10.6%	-2.4%	22.0%	-11.5%
O=C1S/C(=C\C=C\c2ccco2)C(=O)N1c1ccc(O)cc1	7.94µM*	-14.1%	?	?	31.6µM*	?
O=C(O)c1ccc(COc2ccccc2/C=C2\NC(=O)N(Cc3ccc(F)cc3)C2=O)cc1	?	?	?	-20.7%	?	-21.4%
Cc1ccc(CSc2nnc(-c3ccc(NC(=O)CCc4ccccc4)cc3)n2C)cc1	.	15.9%	.	.	14.3%	-12.2%
O=C(O)CCc1ccc(-c2cccs2)n1-c1ccc(C(=O)O)cc1	?	-13.5%	31.6µM*	-8.4%[57.1 µM]	?	?
N#Cc1c(NC(=O)C2CC=CCC2C(=O)O)sc2c1CCCCCC2 (configuration not stated)	17.8µM*	-4.0%	?	-33.3%[57.1 µM]	-11.9%	-26.7%
CC(=O)c1ccc(NC(=O)CSc2nnc(-c3ccco3)c(-c3ccco3)n2)cc1	20µM*	31.6µM*	22.4µM*	31.6µM*	?	14.1µM*
COc1c(O)cc2c(c1O)C1OC(CO)C(O)C(O)C1OC2=O (configuration not stated)	.	-3.8%	-15.7%	0.9%	17.6%	-1.4%
[O-]c1c[n+](-c2ccc(-[n+]3cc([O-])on3)cc2)no1	7.08µM*	-4.6%	44.7µM*	-5.3%[11.6 µM]	?	-29.8%
O=C(c1cc2ncc(Br)cn2n1)N1CCOCC1	6.2%	1.7%	0.6%	-5.6%	-4.3%	-3.9%
CSCC[C@H](NC(=O)c1ccc(Br)o1)c1nnc2ccccn12	38.6%	-13.9%	3.0%	2.5%	38.7%	12.4%
O=C(Nc1ccc(OC(F)(F)F)cc1)c1noc2c1CCCC2	-19.6%	2.2%	.	.	34.7%	-8.5%
CSC1=N/C(=C\c2ccc(Br)o2)C(=O)S1	39.8µM*	-27.8%	8.91µM*	?	7.08µM*	31.6µM*
CC(C)=CCC/C(C)=C\COc1c2ccoc2cc2oc(=O)ccc12	.	.	.	.	.	-11.7%[19.4 µM]

Screening data as filed in PubChem BioAssay.
